# Experimental data reported in PubChem BioAssay.
# Values joined by “and” are separate entries in the source; they are usually repeats but may differ in a detail not shown here. Equal values may be shown once. Active and inactive are the calls of the source.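 Rule for the calls, unless noted: active = inhibition at or above 50% relative to wild type and mutant plate controls; inactive = inhibition below 50%.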
# How the values were obtained:
# [1] = inhibitors of TNFa-induced NFkB p65 translocation, primary screen, imaging, HUVEC, MLSMR starter and 10KST1 sets (AID 438;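 active = inhibition above 20% together with a positive visual image hit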;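 note: compound added about 3h40 before a 20 min TNFalpha stimulation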;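 for inhibition: signal is the nuclear over cytoplasmic p65 intensity ratio per well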); details: HUVEC TNFa-induced p65 nuclear translocation; cell count: measured here: nuclei count (cytotoxicity indicator), at 2.08 µM; inhibition: at 2 µM, stronger effect = higher value, 0% TNFa-plus-vehicle, 100% no-TNFa wells
# [2] = reduction of polyQ htt aggregates in cells – imaging, exon1htt(103Q)mCFP cells, high-content imaging, primary screen (AID 483;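 active = visual image review flags a hit and inhibition of aggregation exceeds 20%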;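 note: compound exposure lasted 3 days before fixation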;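 for nuclei count: percent of the per-plate median nuclei count of sample wells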); details: exon1htt(103Q)mCFP cell line, aggregate imaging, at 2 µM; inhibition of aggregation: stronger effect = higher value; nuclei count: measured here: cell count, toxicity
# [3] = endothelial E-selectin expression blockers – imaging, HUVEC, immunofluorescence, MLSMR starter and 10KST1 sets, primary screen (AID 487;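 active = visually confirmed hit in the image check and inhibition above 20%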;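 for inhibition: signal is fraction of cell area covered by stained E-selectin grains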;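 for nuclei count: 100% = median nuclei count of all wells on the same plate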); details: HUVEC TNFalpha-induced E-selectin immunofluorescence imaging, at 2 µM; inhibition: stronger effect = higher value; nuclei count: measured here: cell number, toxicity
# [4] = Primary imaging screen for DUSP6 inhibitors that restore phospho-Erk in transfected HeLa cells, chemical complementation (AID 609;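 active = compounds giving at least 50% inhibition in the cell-based MKP-3 phosphatase rescue imaging test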;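 for inhibition: phospho-Erk level distribution per well compared with pooled transfected vehicle control wells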); details: HeLa MKP-3 transfected, phospho-Erk imaging KS statistic, at 10 µM, cells stimulated with TPA for 15 min
# [5] = biological target: Dual specificity protein phosphatase 6 (Homo sapiens) (UniProt Q16828); test: as above; details: HeLa MKP-3 transfected, phospho-Erk imaging KS statistic; at 10 µM; stronger effect = higher value; cells stimulated with TPA for 15 min
# [6] = biological target: Voltage-gated potassium channel subunit beta-2 (Rattus norvegicus) (UniProt P62483); test: inhibitors of rat Kvbeta2 reductase activity – biochemical, NADPH fluorescence, primary screen (AID 622;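 active = fluorescence slope higher than the sample average by over 3 SD, cut at about -0.22 in these data, passing the limit was not always enough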;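 note: slope of raw intensity against log time taken from 70 to 1610 s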); details: recombinant KvBeta, 4-cyanobenzaldehyde reduction, at 10 µM, stronger effect = higher value
# [7] = biological target: Voltage-gated potassium channel subunit beta-2 (Rattus norvegicus) (UniProt P62483); test: enhancers of rat Kvbeta2 NADPH turnover – biochemical, NADPH fluorescence, primary screen (AID 623;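 active = NADPH fluorescence slope more negative than the mean of all samples by about 3 SD, 99.7% confidence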;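 note: fluorescence intensity change per second fitted from 20 to 320 s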); details: Recombinant KvBeta, NADPH fluorescence decrease slope, 10 min; at 10 µM; stronger effect = lower value
# [8] = biological target: Alpha-2C adrenergic receptor (Homo sapiens) (UniProt P18825); test: compounds altering alpha2C-coupled GIRK flux – cell-based, HEK293 alpha2C/GIRK1/2, thallium flux, primary screen (AID 624;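 active = fluorescence slope after compound addition differing from the mean of all screened samples at 99.7% confidence, in either direction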;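 note: slope of fluorescence ratio to pre-addition baseline per second over 15 to 24 s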); details: thallium flux BTC fluorescence, at 10 µM, actives lie on both sides
# [9] = inhibitors of larval lipid processing in zebrafish, primary screen, whole organism, PED6 fluorescence, gall bladder and intestine (AID 686;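 active = a full or partial loss of lipid-probe fluorescence in the fish gall bladder, intestine or both, judged by eye; inactive = no fluorescence loss, or compound toxic to the fish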;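 note: larvae 5 to 7 days old with five fish per well; signal comes from phospholipase A2 cleavage of quenched PED6 carried via bile; overnight exposure to compound and PED6 before scoring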); details: Zebrafish larvae PED6 lipid processing, fluorescence scoring; screened at 20 µM (by protocol)
# [10] = loss of swimming-algae plug formation – whole organism, Chlamydomonas reinhardtii, WT vs cilia-less mutant, absorbance, 96-well, primary screen (AID 463189); details: Chlamydomonas reinhardtii gravitaxis, OD600 absorbance, 2 days; at 10 µM; stronger effect = higher value;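 note: 0% = wild type cc124 cells in DMSO and 100% = ciliumless bld1 mutant cells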
# [11] = blockers of RIG-like receptor reporter activation – cell-based, Sendai virus stimulus, luciferase, 10K MLSCN set, TLR/RLR signaling modifier project, primary screen (AID 602276;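 active = inhibition at or above 50% at 10 µM; inactive = inhibition below 50%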;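 note: firefly luciferase from ISG56 promoter only with Renilla not read in this screen; 0% = Sendai virus plus DMSO and 100% = medium plus DMSO without virus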); details: HEK293 RL24 IRF3 luciferase reporter, at 10 µM, stronger effect = higher value
# [12] = TLR3 IRF3 reporter activation blockers – cell-based, poly I:C stimulus, luciferase, 10K MLSCN set, primary screen (AID 602277;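 active = inhibition of the reporter signal at or above 50%; inactive = inhibition below 50%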); details: HEK293-TLR3 RL24 IRF3 luciferase reporter, at 10 µM, stronger effect = higher value
# [13] = measured here: cell density z-score
# [14] = measured here: nuclear c-Myc green intensity z-score
# [15] = measured here: nuclear pErk red intensity z-score, stronger effect = higher value
# Sequence of Alpha-2C adrenergic receptor (Homo sapiens) (P18825 whole entry, looked up): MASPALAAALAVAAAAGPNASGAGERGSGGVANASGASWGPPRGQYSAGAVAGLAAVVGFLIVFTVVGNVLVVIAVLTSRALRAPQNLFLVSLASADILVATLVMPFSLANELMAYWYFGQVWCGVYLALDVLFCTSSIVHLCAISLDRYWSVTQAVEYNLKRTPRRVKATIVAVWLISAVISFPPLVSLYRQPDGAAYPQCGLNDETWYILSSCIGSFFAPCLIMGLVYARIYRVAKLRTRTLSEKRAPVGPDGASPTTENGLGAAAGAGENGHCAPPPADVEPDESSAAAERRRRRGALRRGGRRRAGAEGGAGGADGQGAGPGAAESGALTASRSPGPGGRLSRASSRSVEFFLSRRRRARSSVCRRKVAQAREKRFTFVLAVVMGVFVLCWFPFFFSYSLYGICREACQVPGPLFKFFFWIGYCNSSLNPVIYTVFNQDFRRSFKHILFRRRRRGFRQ
# Sequence of Voltage-gated potassium channel subunit beta-2 (Rattus norvegicus) (P62483 whole entry, looked up): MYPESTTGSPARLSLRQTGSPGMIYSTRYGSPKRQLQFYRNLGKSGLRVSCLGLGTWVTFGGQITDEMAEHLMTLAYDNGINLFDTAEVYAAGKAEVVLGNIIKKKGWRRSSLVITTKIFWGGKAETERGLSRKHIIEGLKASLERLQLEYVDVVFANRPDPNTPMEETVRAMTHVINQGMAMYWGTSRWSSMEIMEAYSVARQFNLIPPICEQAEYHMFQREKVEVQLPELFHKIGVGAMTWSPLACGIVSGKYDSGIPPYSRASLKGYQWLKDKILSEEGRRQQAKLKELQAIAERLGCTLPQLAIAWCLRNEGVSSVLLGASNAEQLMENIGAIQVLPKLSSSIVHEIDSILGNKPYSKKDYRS
# Sequence of Dual specificity protein phosphatase 6 (Homo sapiens) (Q16828 whole entry, looked up): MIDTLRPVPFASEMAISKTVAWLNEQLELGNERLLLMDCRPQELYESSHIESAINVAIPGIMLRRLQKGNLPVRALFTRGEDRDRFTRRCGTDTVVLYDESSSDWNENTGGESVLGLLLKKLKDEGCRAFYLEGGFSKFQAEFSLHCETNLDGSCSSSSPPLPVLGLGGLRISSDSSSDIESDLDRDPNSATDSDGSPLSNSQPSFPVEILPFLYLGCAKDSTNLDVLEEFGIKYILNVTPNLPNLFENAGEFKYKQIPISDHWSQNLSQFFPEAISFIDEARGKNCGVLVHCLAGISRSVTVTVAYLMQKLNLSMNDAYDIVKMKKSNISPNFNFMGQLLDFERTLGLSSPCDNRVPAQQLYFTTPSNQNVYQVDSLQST
SMILES,cell count [1],inhibition [1],inhibition of aggregation [2],nuclei count [2] [%],inhibition [3],nuclei count [3] [%],"z-score [4, 13]","z-score [4, 14]","z-score [4, 15]",inhibition [5],fluorescence slope [6],NADPH fluorescence slope [7],slope [8],outcome [9],inhibition [10],inhibition [11],inhibition [12]
COc1ccc(/C=C(/C#N)c2cccnc2)cc1OC,515,4.6% (inactive),17.7% (inactive),82.3,-17.2% (inactive),112,0.571,-1.05,-1.32,1.48% (inactive),-0.499 (inactive),-4.4e-05 (inactive),0.00455 (inactive),inactive,-22% (inactive),6.71% (inactive),-45.5% (inactive)
COC(=O)c1ccc(-c2sc3nc(N4CCOCC4)c4c(c3c2N)CCCC4)o1,683,-7.7% (inactive),-43% (inactive),103,18.1% (inactive),126,-0.0797,0.0278,1.68,14.4% (inactive),-0.000813 (inactive),0 (inactive),0.0101 (inactive),inactive,-6.82% (inactive),13% (inactive),-14.5% (inactive)
COc1cc(/C=N/n2c(C)nnc2C)cc(OC)c1OC,454,-5.9% (inactive),3.2% (inactive),109,-27.1% (inactive),92.1,0.126,-0.553,-1.17,-1.75% (inactive),-0.395 (inactive),-3.1e-06 (inactive),0.00638 (inactive),inactive,23.6% (inactive),14% (inactive),13.7% (inactive)
CC(=O)O[C@]1(C(C)=O)CC[C@H]2[C@@H]3C=C(C)C4=CC(=O)CC[C@]4(C)[C@H]3CC[C@@]21C,697,-4.5% (inactive),-13.2% (inactive),103,-91% (inactive),125,0.989,-0.815,-0.896,7.39% (inactive),-0.492 (inactive),-2e-05 (inactive),0.00287 (inactive),inactive,1.32% (inactive),15.7% (inactive),41% (inactive)
O=C(O)/C=C/c1ccc(O)c(O)c1,613,4% (inactive),8.3% (inactive),103,-48.2% (inactive),116,-0.618,-0.142,-0.455,10.2% (inactive),-0.453 (inactive),-6.6e-05 (inactive),0.00437 (inactive),inactive,-2.7% (inactive) and 27.7% (inactive),8.79% (inactive),43.2% (inactive)
COC(=O)c1cc(Br)c(=O)n(CCc2ccc(F)cc2)c1,595,-7.1% (inactive),-4.6% (inactive),93.4,6.1% (inactive),151,-0.681,0.872,1.23,1.9e-07% (inactive),-0.324 (inactive),-5.7e-05 (inactive),0.00485 (inactive),active; no signal in intestine only,-7.76% (inactive),4.86% (inactive),5.55% (inactive)
CCC1=C(C(=O)OC)C(c2cc(OC)ccc2OC)C(C#N)=C(N)O1 (stereo not drawn),296,-8.8% (inactive),6.8% (inactive),106,-58% (inactive),129,1.11,0.712,-2.04,5.65% (inactive),-0.478 (inactive),-0.000233 (inactive),0.00469 (inactive),inactive,-0.583% (inactive),17% (inactive),24% (inactive)
Cc1cccc(C)c1NC(=O)C1CCCCN1C (stereo not drawn),662,-8.2% (inactive),-22% (inactive),108,-104% (inactive),139,1.2,-0.238,0.358,3.45% (inactive),-0.488 (inactive),-4.1e-05 (inactive),0.00459 (inactive),inactive,3.16% (inactive),12.7% (inactive),35.5% (inactive)
COCCCC/C(=N\OCCN)c1ccc(C(F)(F)F)cc1,514,-7.2% (inactive),-27.7% (inactive),100,-121% (inactive),121,1.11,-1.18,0.0602,9.37% (inactive),-0.468 (inactive),-6.2e-05 (inactive),0.00513 (inactive),inactive,-1.98% (inactive) and -5.54% (inactive),5.66% (inactive),36.1% (inactive)
C[C@]12CCC(=O)C=C1CC[C@@H]1[C@@H]2CC[C@@]2(C)[C@H]1CC[C@]2(O)C(=O)CO,695,0.6% (inactive),27.5% (inactive),102,-97.9% (inactive),125,0.881,0.613,-1.07,8% (inactive),-0.52 (inactive),-6.8e-05 (inactive),0.00434 (inactive),inactive,-0.27% (inactive) and -16.6% (inactive),5.65% (inactive),35.1% (inactive)
CC[C@]1(O)CC2CN(CCc3c([nH]c4ccccc34)[C@@](C(=O)OC)(c3cc4c(cc3OC)N(C=O)[C@H]3[C@@](O)(C(=O)OC)[C@H](OC(C)=O)[C@]5(CC)C=CCN6CC[C@]43[C@@H]65)C2)C1 (stereo partly drawn),496,31.7% (active),-69.9% (inactive),1.5,-122% (inactive),76.8,0.276,-0.499,1.19,27.9% (inactive),-0.439 (inactive),-3.8e-07 (inactive),0.00563 (inactive),inactive,-2.94% (inactive),32.7% (inactive),85.7% (active)
C=CCc1ccccc1OCC(O)CNC(C)C (stereo not drawn),628,-8.8% (inactive),-10% (inactive),89.9,-120% (inactive),131,1.42,0.365,-0.961,7.39% (inactive),-0.466 (inactive),-2.4e-05 (inactive),0.00435 (inactive),inactive,-2.53% (inactive) and -4.71% (inactive),11.2% (inactive),34.8% (inactive)
O=C(O)CCCc1ccccc1,647,0.8% (inactive),-15.5% (inactive),106,-27.5% (inactive),112,0.592,-1.18,-0.707,8% (inactive),-0.549 (inactive),-3.8e-05 (inactive),0.0053 (inactive),inactive,-5.1% (inactive),-1.93% (inactive),7.07% (inactive)
S=C(N=Nc1ccccc1)NNc1ccccc1,456,-24.6% (inactive),15.4% (inactive),97.4,-51.9% (inactive),122,0.583,-0.233,0.888,-2.46% (inactive),-0.552 (inactive),-4.2e-05 (inactive),0.0111 (inactive),inactive,12.8% (inactive),-11.4% (inactive),-44.3% (inactive)
CC(=O)O[C@]1(C(C)=O)CC[C@H]2[C@@H]3C[C@H](C)C4=CC(=O)CC[C@]4(C)[C@H]3CC[C@@]21C,605,2.3% (inactive),0.3% (inactive),94.8,-47.8% (inactive),119,1.33,-0.458,0.835,12.4% (inactive),-0.521 (inactive),-6e-06 (inactive),0.00379 (inactive),inactive,-2.6% (inactive),8.39% (inactive),46.7% (inactive)
O=c1oc2cc(O)ccc2c2oc3cc(O)ccc3c12,610,3.6% (inactive),11.2% (inactive),78.7,-22% (inactive),112,0.528,1.66,-1.32,25.7% (inactive),-0.398 (inactive),-1e-05 (inactive),0.00469 (inactive),inactive,6.48% (inactive),12.4% (inactive),41.2% (inactive)
COc1cc(N2C(=O)CSC23C(=O)Nc2ccccc23)cc(OC)c1OC (stereo not drawn),512,-13.1% (inactive),-13.9% (inactive),99.6,-26.2% (inactive),105,-0.126,-0.03,0.793,1.6e-07% (inactive),-0.342 (inactive),6.8e-06 (inactive),0.00524 (inactive),inactive,24.8% (inactive),2.33% (inactive),10.8% (inactive)
CN(C)c1nc(N(C)C)nc(N(C)C)n1,680,-4.1% (inactive),1.6% (inactive),109,-118% (inactive),129,1.31,-0.357,-1.49,11.3% (inactive),-0.459 (inactive),2.8e-05 (inactive),0.0048 (inactive),inactive,4.91% (inactive) and -7.01% (inactive),14.2% (inactive),32.5% (inactive)
COCCCN1C(=O)C(O)=C(C(=O)c2ccco2)C1c1ccc(Br)cc1 (stereo not drawn),417,-4.6% (inactive),-13.4% (inactive),107,-25.5% (inactive),117,-1.16,0.864,0.315,-4.7% (inactive),-0.457 (inactive),7.2e-06 (inactive),0.00512 (inactive),inactive,6.25% (inactive),23.9% (inactive),22.2% (inactive)
